Assay results published in PubChem BioAssay.
Values joined by “and” are separate entries in the source; they are usually repeats but may differ in a detail not shown here. Equal entries are not always repeated. Active and inactive are the calls of the source.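 Rule for the calls, unless noted: active = compounds whose cell count with miR-34 switched on is under 0.7 times the count with it off; inactive = the rest.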

Columns and labels:
[1] = sensitizers of A549 cells to miR-34 induction, primary screen, imaging, A549 dox-inducible miR-34, nuclei and caspase counts (AID 1347080); details: A549 miR-34 inducible, Hoechst nuclei count, 48 h
[2] = survival rescue of mitochondrial mutant cells in low glucose, primary screen, MELAS cybrids, Rieske KO mouse fibroblasts, CellTiter-Glo (AID 1508586;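 active = mean z-score across replicates of 1.96 or higher in either the MELAS or the Rieske mutant cell line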;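 note: z relative to plate mean and SD of compound and empty wells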)
[3] = stronger effect = lower value, cell number ratio, induced over uninduced
[4] = measured here: relative caspase fold change +Dox/-Dox
[5] = measured here: total cells with miR-34 induction, stronger effect = lower value
[6] = measured here: total cells without miR-34 induction
[7] = MELAS cybrid survival, CellTiter-Glo 48 h, stronger effect = higher value
[8] = Rieske KO mouse fibroblast survival, CellTiter-Glo 72 h
Note: test concentration not given here.

| Structure (SMILES) | fold change [1, 3] | fold change [1, 4] | cell count [1, 5] | cell count [1, 6] | z-score [2, 7] | z-score [2, 8] |
| --- | --- | --- | --- | --- | --- | --- |
| CC1(C)O[C@H]2CC(=O)OC[C@]23[C@H]2CC[C@@]4(C)C(c5ccoc5)OC(=O)C5O[C@]54[C@@]2(C)C(=O)C[C@@H]13 (stereo not given in full) | 0.854 (inactive) | 0.906 | 8580 | 10000 | -0.275 (inactive) | -0.503 |
| CNCc1cc(-c2ccccc2F)n(S(=O)(=O)c2cccnc2)c1 | 0.924 (inactive) | 0.437 | 8460 | 9150 | -0.328 (inactive) | 0.241 |
| O=C1NC(=O)C(=Cc2ccc3nccc(-c4ccncc4)c3c2)S1 | 0.936 (inactive) | 0.601 | 1700 | 1820 | 0.995 (inactive) | -1.12 |
| CCNC(=O)c1[nH]nc(-c2cc(Cl)c(O)cc2O)c1-c1ccc(OC)cc1 | 1.1 (inactive) | 0.416 | 3020 | 2740 | 2.3 (active) | -0.612 |
| CN1CCc2nc(C(=O)NC3CC(C(=O)N(C)C)CCC3NC(=O)C(=O)Nc3ccc(Cl)cn3)sc2C1 (stereo not given) | 0.965 (inactive) | 0.478 | 8860 | 9180 | -0.402 (inactive) | -0.373 |
| Cc1ccc(NCCCc2ccccc2)c(N)c1 | 0.882 (inactive) | 0.496 | 7500 | 8510 | -0.425 (inactive) | 0.263 |
| OCCOc1ccc(C(=C(CCCl)c2ccccc2)c2ccccc2)cc1 | 0.979 (inactive) | 0.793 | 9190 | 9380 | -0.333 (inactive) | -0.092 |
| CCC1OC(=O)C(C)C(OC2C[C@@](C)(OC)C(O)C(C)O2)C(C)C(OC2OC(C)CC(N(C)C)C2O)[C@](C)(O)CC(C)CN(C)C(C)C(O)[C@]1(C)O (stereo not given in full) | 0.925 (inactive) | 0.82 | 8110 | 8770 | -0.213 (inactive) | 0.708 |
| C=C1C(=O)[C@@]23C(O)[C@H]1CCC2[C@]12CO[C@]3(O)C(O)[C@@H]1C(C)(C)CCC2O (stereo not given in full) | 0.94 (inactive) | 0.647 | 8410 | 8940 | -0.553 (inactive) | -0.438 |
| CNC(=O)c1cccc(-c2ccc3c(N4CCOCC4C)nc(N4CCOCC4C)nc3n2)c1 (stereo not given) | 1 (inactive) | 0.416 | 3420 | 3410 | 3.83 (active) | -2.15 |
| OCC(O)C(O)CO (stereo not given) | 0.967 (inactive) | 0.463 | 8430 | 8720 | -0.193 (inactive) | -0.162 |
| CC(=CC(=O)OCCCCCCCCC(=O)O)CC1OC[C@H](CC2O[C@H]2C(C)C(C)O)C(O)C1O (stereo not given in full) | 0.939 (inactive) | 0.638 | 8270 | 8800 | 0.679 | 5.51 |
| COC(=O)C1=COC(OC2OC(CO)C(O)C(O)C2O)[C@H]2C(CO)=CC[C@H]12 (stereo not given in full) | 0.942 (inactive) | 0.842 | 7570 | 8040 | -0.247 (inactive) | -0.0973 |
| CCc1cc2c(cc1CC)CC(NCC(O)c1ccc(O)c3[nH]c(=O)ccc13)C2 (stereo not given) | 1.01 (inactive) | 0.491 | 7460 | 7410 | -0.199 (inactive) | -0.118 |
| CN(C)CCC=C1c2ccccc2Sc2ccc(Cl)cc21 | 1.02 (inactive) | 0.667 | 7540 | 7420 | -0.469 (inactive) | -0.0938 |
| COc1cc(C=CC(=O)N2CCN(CC(=O)N3CCCC3)CC2)cc(OC)c1OC | 0.989 (inactive) | 0.412 | 8470 | 8570 | -0.177 (inactive) | -0.0197 |
| O=C(Nc1ccccc1Br)NC1CCN(c2ccc(C(F)(F)F)cn2)C1 (stereo not given) | 0.944 (inactive) | 0.559 | 9350 | 9910 | -0.215 (inactive) | 0.944 |
| CCCCC(F)(F)C(=O)CCC1C(O)CC(=O)C1CCCCCCC(=O)O (stereo not given) | 0.926 (inactive) | 0.726 | 8100 | 8740 | 0.0399 (inactive) | -0.0235 |
| CNC(=O)C(c1ccccc1)N1CCc2cc(OC)c(OC)cc2C1CCc1ccc(C(F)(F)F)cc1 (stereo not given) | 1.06 (inactive) | 0.482 | 6530 | 6180 | -0.149 (inactive) | 0.101 |
| COc1c(O)cc2c(c1O)[C@@H]1OC(CO)C(O)C(O)[C@H]1OC2=O (stereo not given in full) | 0.888 (inactive) | 1.9 | 8260 | 9300 | -0.313 (inactive) | 0.533 |
| CON=C(C(=O)N[C@@H]1C(=O)N2C(C(=O)O)=C(CSC(=O)c3ccco3)CS[C@H]12)c1csc(N)n1 | 0.943 (inactive) | 1.19 | 9660 | 10200 | -0.295 (inactive) | 0.108 |
| CC1C[C@H]2[C@@H]3CCC4=CC(=O)C=C[C@]4(C)[C@]3(F)C(O)C[C@]2(C)[C@]1(O)C(=O)CO (stereo not given in full) | 0.886 (inactive) and 0.91 (inactive) | 0.577 and 0.802 | 5440 and 5070 | 6140 and 5570 | -0.338 (inactive) and -0.534 (inactive) | 0.031 and -0.0341 |
| CNc1nc(Nc2cnn(C3CCN(C4COC4)CC3F)c2Cl)ncc1C(F)(F)F (stereo not given) | 0.967 (inactive) | 0.45 | 8480 | 8760 | -0.354 (inactive) | 0.843 |

| Structure (SMILES) | fold change [1, 3] | fold change [1, 4] | cell count [1, 5] | cell count [1, 6] | z-score [2, 7] | z-score [2, 8] |
| --- | --- | --- | --- | --- | --- | --- |
| Fc1ccc(C(c2ccc(F)cc2)N2CCN(CC=Cc3ccccc3)CC2)cc1 | 0.899 (inactive) | 0.978 | 7880 | 8760 | -0.335 (inactive) | 0.411 |
| CC(=O)O[C@]1(C(C)=O)CC[C@H]2[C@@H]3C[C@H](C)C4=CC(=O)C=C[C@]4(C)[C@@]3(F)[C@H](O)C[C@@]21C | 0.862 (inactive) | 1.9 | 5370 | 6240 | -0.0969 (inactive) | -0.184 |
| NCCCCCNCC12CC3CC(CC(C3)C1)C2 | 0.991 (inactive) | 0.726 | 8590 | 8670 | -0.291 (inactive) | -0.0827 |
| N#Cc1ccc2[nH]c(O)c(-c3ccc(CN4CCOCC4)cn3)c2c1 | 0.757 (inactive) | 0.717 | 2200 | 2900 | 1.12 (inactive) | -0.87 |
| Cn1cc(-c2[nH]c3cc(NC(=O)C(N)C4CCCCC4)cc4c3c2C=NNC4=O)cn1 (stereo not given) | 0.983 (inactive) | 1.09 | 2060 | 2100 | 0.356 (inactive) | -0.0626 |
| CC(=O)O[C@@]1(C(C)=O)CC[C@H]2[C@@H]3CC(C)C4=CC(=O)CC[C@]4(C)[C@@H]3CC[C@@]21C (stereo not given in full) | 0.92 (inactive) | 0.806 | 7550 | 8200 | -0.365 (inactive) | -0.106 |
| Cc1[nH]c2ccccc2c1CCNC(=O)c1cccs1 | 0.913 (inactive) | 0.438 | 7830 | 8570 | -0.422 (inactive) | 0.75 |
| CC(C)c1nc(N(C)S(C)(=O)=O)nc(-c2ccc(F)cc2)c1C=CC(O)CC(O)CC(=O)O (stereo not given) | 0.92 (inactive) | 0.647 | 8010 | 8710 | 0.606 (inactive) | -0.0253 |
| C[C@]12C[C@@]3(O)O[C@@H](O1)[C@]1(COC(=O)c4ccccc4)[C@H]3C[C@@]12OC1OC(CO)C(O)C(O)C1O (stereo not given in full) | 0.87 (inactive) | 0.575 | 8970 | 10300 | -0.445 (inactive) | -0.113 |
| CCOC(=O)O[C@@]1(C(=O)OCCl)CC[C@H]2[C@@H]3CCC4=CC(=O)C=C[C@]4(C)[C@@H]3C(O)C[C@@]21C (stereo not given in full) | 0.859 (inactive) | 1.25 | 5320 | 6190 | -0.313 (inactive) | -0.191 |
| CC(C)C(N)C(=O)OCC(CO)OCN1C=NC2C(=O)NC(N)=NC21 (stereo not given) | 0.916 (inactive) | 0.625 | 8420 | 9190 | -0.0737 (inactive) | -0.153 |
| CC(C)CCNC(=O)C(CC(C)C)NC(=O)C1OC1C(=O)O (stereo not given) | 0.919 (inactive) | 0.36 | 8670 | 9430 | -0.356 (inactive) | 0.0853 |
| Cn1c(=O)cc(N2CCCC(N)C2)n(Cc2ccccc2C#N)c1=O (stereo not given) | 0.958 (inactive) | 0.837 | 8510 | 8880 | -0.12 (inactive) | -0.0809 |
| CC(C)N(CCCNC(=O)Nc1ccc(C(C)(C)C)cc1)CC1OC(n2cc(Br)c3c(N)ncnc32)C(O)C1O (stereo not given) | 0.844 (inactive) | 1.16 | 7150 | 8480 | -0.128 (inactive) | -0.178 |
| CNc1ncnc2c1ncn2C1OC(CO)C(O)C1O (stereo not given) | 0.908 (inactive) | 0.537 | 7310 | 8050 | -0.0172 (inactive) | -0.235 |
| CC(C)C1C(=O)NC(CCCN=C(N)N)C(=O)NCC(=O)NC(CC(=O)O)C(=O)NC(Cc2ccccc2)C(=O)N1C (stereo not given) | 0.841 (inactive) | 0.758 | 304 | 361 | 0.703 (inactive) | -0.232 |
| CCCCCCCCCCCCCCCC(=O)OC1C(SC)OC(C(NC(=O)C2CC(CCC)CN2C)C(C)Cl)C(O)C1O (stereo not given) | 0.883 (inactive) | 0.558 | 9240 | 10500 | -0.438 (inactive) | -0.237 |
| CCCSc1nc(NC2CC2c2ccc(F)c(F)c2)c2nnn(C3CC(OCCO)C(O)C3O)c2n1 (stereo not given) | 0.894 (inactive) | 0.998 | 6430 | 7190 | -0.266 (inactive) | -0.123 |
| O=C(O[C@H]1CN2CCC1CC2)N1CCc2ccccc2C1c1ccccc1 (stereo not given in full) | 0.932 (inactive) | 0.636 | 6880 | 7380 | -0.171 (inactive) | 0.000903 |
| CCCC(NC(=O)C1[C@H]2CCC[C@H]2CN1C(=O)C(NC(=O)C(NC(=O)c1cnccn1)C1CCCCC1)C(C)(C)C)C(=O)C(=O)NC1CC1 (stereo not given in full) | 0.872 (inactive) | 1.37 | 5460 | 6260 | -0.469 (inactive) | 0.214 |
| CC(C)N(CC1OC(n2cnc3c(N)ncnc32)C(O)C1O)C1CC(CCc2nc3ccc(C(C)(C)C)cc3[nH]2)C1 (stereo not given) | 0.923 (inactive) | 0.796 | 8950 | 9700 | -0.166 (inactive) | -0.146 |
| CC(=O)O[C@]12COC1CC(O)[C@]1(C)C(=O)C(O)C3=C(C)C(OC(=O)C(O)C(NC(=O)OC(C)(C)C)c4ccccc4)C[C@](O)(C(OC(=O)c4ccccc4)C21)C3(C)C (stereo not given in full) | 1.04 (inactive) | 0.7 | 2320 | 2220 | 6.54 (active) | -0.0789 |
